Results: ChEMBL document CHEMBL4513216, “Probing the Open Global Health Chemical Diversity Library for Multistage-Active Starting Points for Next-Generation Antimalarials” (ACS Infect Dis, 2020)
Screen size: about 69,000 compounds; about 8,600 (12%) showed an effect of 50% or more. Many of the other results were omitted from the sample, so strong results are more common in it than they were.

test system: Plasmodium berghei; experiment: Screen against P. berghei liver stage (PbLuc), transformed with Luciferase, at 10uM; format: functional, HepG2; details: tested at 10 uM

| SMILES | INHIBITION [%] |
| --- | --- |
| Cc1cc(N(C)C)nc(C2COCCN2Cc2cscn2)n1 (stereo unspecified) | 45.9 |
| CC(C)CN1CCc2[nH]cnc2C12CCN(C(=O)c1cncn1C)CC2 | 33.4 |
| CC(C)CCN1CCC2(CC1)CN(C(=O)c1cnccn1)CCO2 | -12.6 |
| CC(=O)Nc1nc(C(=O)NCc2ccc(N3CCOCC3)nc2)cs1 | 19.4 |
| Cc1ccoc1C(=O)N1CCC(n2cc(CO)nn2)CC1 | -37.8 |
| Cc1ccc(CN2CC[C@H]3CO[C@H](CN(C)C)[C@H]3C2)o1 | 53.9 |
| Cc1ccc(CNC(=O)NCc2cccnc2N(C)C)s1 | 15.5 |
| COc1cc(OC)cc(-c2noc(CC(N)c3ccccc3)n2)c1 (stereo unspecified) | 36.3 |
| COc1ccc(-c2ccccc2CN)c(OC)c1 | -58 |
| CC(=O)N(Cc1ccsc1)c1ccccc1 | 24.2 |
| CNC(=O)NC(C)c1c(F)cccc1Cl (stereo unspecified) | 50.8 |
| CC(=O)c1cccc(OCCCC(=O)N(C)Cc2ccccn2)c1 | 3.47 |
| O=C1NC2(CCN(C(=O)c3ccccc3)CC2)CC1c1cccnc1 (stereo unspecified) | -8.19 |
| COC[C@]12COC[C@H]1CN(S(=O)(=O)c1cccnc1)C2 | 33 |
| COc1ccc(CN2CCO[C@H]3[C@H](OCCN4CCCC4)CC[C@@H]32)cc1 | 0.618 |
| CCN1C[C@H]2[C@@H](C1)N(S(=O)(=O)c1ccccc1)CC[C@H]2OC | 41.6 |
| Cc1cc(CN2CCC(CNS(=O)(=O)c3ccc(Br)s3)CC2)c(C)o1 | 79 |
| COCCC(=O)N1C[C@H](C(C)C)[C@@H](N(C)C)C1 | 19.4 |
| CSCCCN1CCCC1c1noc(C(C)C)n1 (stereo unspecified) | 1.18 |
| Cn1cc(C2CCCN2Cc2csc(Cc3ccccc3)n2)cn1 (stereo unspecified) | 35.9 |
| COc1cccc(F)c1CN1CCC(c2nccc(C)n2)C1 (stereo unspecified) | 1.35 |
| CCC1CN(C(=O)Cc2coc(-c3ccccc3)n2)CCO1 (stereo unspecified) | 7.4 |
| Cc1ccc(N2CCCC(NCC(=O)Nc3cc(C)nn3C)C2)nn1 (stereo unspecified) | 21 |
| O=C(NCC1CCS(=O)(=O)C1)c1cccc(CN2CCCC2)c1 (stereo unspecified) | 24.7 |

| SMILES | INHIBITION [%] |
| --- | --- |
| Cc1nc(-c2ccccc2)n(CC(=O)NC2CCCC2)n1 | 7.27 |
| Cc1nc(N2CCOCC2)ncc1-c1cc(O)nc(N2CCCCC2)n1 | 20.9 |
| COc1cc(CNCC(C)O)cc(Cl)c1OCc1ccc(C)cc1 (stereo unspecified) | 52.2 |
| COc1ccc(CC(=O)N2CCCC2c2nc(C)c(C)c(O)n2)cc1 (stereo unspecified) | 46 |
| Cc1cc(-n2c(C)cn(CN(C)CC3CC3)c2=O)no1 | -8.9 |
| Cc1nc(-c2nnc[nH]2)sc1C(=O)N1CCCC1Cn1cccn1 (stereo unspecified) | -1.45 |
| Cc1ccc([C@@]2(O)CC[C@@H]3CN(S(=O)(=O)C(C)C)C[C@@H]32)cc1 | 3.91 |
| Cc1nc(N2CCC3(CCCN(CCO)C3=O)C2)c2sccc2n1 (stereo unspecified) | 40.5 |
| Cc1cnn(C2CCCN(C(=O)CCNS(C)(=O)=O)C2)c1 (stereo unspecified) | 19.2 |
| Cc1ccc(NC(=O)c2nc3c(s2)CCCN3C(C)C)cn1 | 63.5 |
| O=C(c1cccnc1)N1Cc2nccn2CC(COc2cccnc2)C1 (stereo unspecified) | 9.51 |
| CC1CCCN(CCNC(=O)c2ccn(-c3cccc(F)c3)n2)C1 (stereo unspecified) | 51.1 |
| O=C(N[C@@H]1CN(c2ncccn2)C[C@@H]2CCCO[C@@H]21)c1ccncc1 | 35.8 |
| COCCc1noc(CN2CCCC2c2noc(C)n2)n1 (stereo unspecified) | -5.32 |
| Cn1ccc2cc(C(=O)NC3CCS(=O)(=O)C3)ccc21 (stereo unspecified) | -42.5 |
| COc1ccccc1N1CCC(CNCc2cccc(C#N)c2)C1 (stereo unspecified) | 53.3 |
| O=C1NCCCC12CCN(c1nc3c(c(C(F)(F)F)n1)CCCC3)C2 (stereo unspecified) | 80.7 |
| CCn1ncc2c1C(COCC1CC1)N(C(=O)c1ccncn1)CC2 (stereo unspecified) | 9.34 |
| Cc1cc(C[C@@H]2COC[C@H]2NCc2ccc(Cl)c(Cl)c2)on1 | 50.8 |
| Cn1ccnc1CN1CCC2(CC1)CN(c1ccccc1)C(=O)CO2 | -4.88 |
| CC(C)NC(=O)CC(C)NCc1ccc(F)cc1Cl (stereo unspecified) | 53.6 |
| CCc1cc(NC(C)(C)C)nc(N2CCOCC2)n1 | -3.12 |
| O=C1CCC2(CCCN(Cc3ccccc3F)C2)N1CC1CC1 (stereo unspecified) | -19.6 |
| COc1cc(CSc2nnc(C)n2CC(N)=O)ccc1SC | -9.93 |

| SMILES | INHIBITION [%] |
| --- | --- |
| COc1cc2c(cc1CN1CCCCC1CN1CCOCC1)CCC2 (stereo unspecified) | 13.9 |
| COCCS(=O)(=O)NCc1ccc(N(C)C)c(C)c1 | 2.65 |
| O=C(c1ccccc1F)N1CCC2(CC1)CC(Oc1ccccn1)CO2 (stereo unspecified) | 46.6 |
| CCCN1CCN(S(=O)(=O)c2ccccc2OC)[C@H]2CS(=O)(=O)C[C@H]21 | 65.7 |
| COCc1ncc(CN2CCC3(CCNCC3)CC2)cn1 | 18.5 |
| Cn1nc(C(=O)N2CC(Oc3nc4c(Cl)cccc4s3)C2)ccc1=O | 29.6 |
| Cc1ccc(CNS(=O)(=O)CCCC#N)cc1F | 58.1 |
| O=C(c1cc2c(s1)CCC2)N1CCCC1Cn1cccn1 (stereo unspecified) | -18.8 |
| O=C(C1CCCC1)N1CC2(CCNC2)OCc2ccccc21 (stereo unspecified) | 11 |
| Cc1nccc(CNC(=O)NCCC(=O)N2CCCc3ccccc32)n1 | -15 |
| O=C(c1ccco1)N1CC[C@@H]2CN(C3CCOCC3)CCO[C@@H]2C1 | 22.2 |
| O=C1N(CC2CC2)CCC12CCN(c1ncccn1)CC2 | -2.6 |
| CCOc1cc(NC(=O)C2CC(=O)N(c3cccc(OC)c3)C2)ncn1 (stereo unspecified) | 45.7 |
| c1cncc(COCc2n[nH]c3c2CN(Cc2ccco2)C3)c1 | 61.9 |
| CCCn1cnc2c(cnn2-c2cccc(C)c2C)c1=O | -70.6 |
| CCc1ccc(C(C)NC(=O)CCc2nc(-c3nnc[nH]3)no2)cc1 (stereo unspecified) | 38.8 |
| CCn1nc(C)cc1C(=O)NCc1nc(C)no1 | 17.5 |
| CC(=O)N1CCCCC[C@@H]2[C@@H]1[C@H](c1cccc(F)c1)CN2C(C)=O | 20.1 |
| CC(NCc1cccs1)c1ccc(OCc2nccn2C)cc1 (stereo unspecified) | 63.8 |
| CN(Cc1cccc2cnccc12)C(=O)CCc1n[nH]c2c1CCCC2 | 34.9 |
| Nc1cc(CCC2CN(Cc3ccc4cc[nH]c4c3)CCO2)ccn1 (stereo unspecified) | 78.2 |
| CS(=O)(=O)Cc1nc(CN2CCCc3sccc3C2)cs1 | 36.2 |
| COc1ccc2[nH]cc(C(=O)N3C[C@@H](O)[C@H](N4CCOCC4)C3)c2c1 | 29.5 |
